Reference: PubChem BioAssay (Tox21)
“And” between values parts separate entries of the source, which are not always exact repeats. Equal values may be shown once. Inconclusive results are not listed. Some compounds were tested as several samples or in several runs, with calls that do not always agree. The source made the active and inactive calls. Unless noted, calls come from the whole dose curve; as a rule, active = well fitted curve in the direction sought with a large enough effect in the repeat runs; inconclusive = weak or mixed curves; inactive = no such curve, though single readings can be large; an effect the other way counts as inactive or inconclusive.

What was measured:
[1] = qHTS assay for small molecules that induce genotoxicity in human embryonic kidney cells expressing luciferase-tagged ATAD5 (AID 651632); note: nearly all actives have a fitted effect of over 15% in size
Method in brief: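 Increased luciferase signal from ATAD5-tagged reporter cells indicates DNA-damage-driven ATAD5 induction. HEK293T cells are treated for 16 hr at 37C before detection with Amplite.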

[2] = qHTS assay for small molecule agonists of the p53 signaling pathway - cell viability (AID 651633; calls by dose curve; note: nearly all actives have a fitted effect of over 30% in size; note: potency is the fitted concentration of half-maximal effect)
Method in brief: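 p53RE-bla cells, seeded at 4,000 per well and rested 5 h at 37 C/5% CO2, received compounds in DMSO for 16 h at 37 C. CellTiter-Glo was then added, and luminescence was read after 30 min at room temperature to gauge cytotoxicity.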

[3] = qHTS assay for small molecules that induce genotoxicity in human embryonic kidney cells expressing luciferase-tagged ATAD5 - cell viability (AID 651634; calls by dose curve; note: nearly all actives have a fitted effect of over 25% in size; note: potency is the fitted concentration of half-maximal effect)
Method in brief: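 Cytotoxicity counterscreen in HEK293T cells bearing an ATAD5-luciferase reporter: live-cell protease activity measured by CellTiter-Fluor fluorescence after 15.5 hr compound exposure.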

[4] = qHTS assay for small molecule disruptors of the mitochondrial membrane potential - cell viability (AID 720634; calls by dose curve; note: nearly all actives have a fitted effect of over 20% in size; note: potency is the fitted concentration of half-maximal effect)
Method in brief: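 After overnight attachment at 37 C, HepG2 cells received compound or DMSO vehicle for 1 hr. Viability is then taken from ATP-driven luminescence following a 30 min room-temperature CellTiter-Glo step.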

[5] = qHTS assay for small molecule disruptors of the mitochondrial membrane potential (AID 720635); note: potency is the fitted concentration of half-maximal effect
Method in brief: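 HepG2 cells (2,000/well) attached overnight at 37C, then took compound for 1 hr at 37C, 5% CO2. Mito-MPS dye was added for 30 min; fluorescence was read at 490/535 nm (monomers) and 540/590 nm (aggregates).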

[6] = qHTS assay to test for compound auto fluorescence at 590 nm (red) in HepG2 cells (AID 720674)
Method in brief: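 Rose Bengal sodium served as the red fluorophore standard. HepG2 monolayers (overnight attachment, MEM with 10% FBS) were exposed to test compounds for 1 hr at 37 C and read at Ex 540/Em 590 nm.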

[7] = qHTS assay to test for compound auto fluorescence at 535 nm (green) in HepG2 cells (AID 720675)
[8] = qHTS assay to test for compound auto fluorescence at 460 nm (blue) in HEK293 cells (AID 720678)
Method in brief: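 HEK293, 2,000 cells/well, 10% dialyzed FBS; attach 4-5 hr 37C; pin compound or DMSO; o/n 37C/5% CO2; fluorescence 405/460 nm; triamterene-equivalent units.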

[9] = qHTS assay to test for compound auto fluorescence at 590 nm (red) in HEK293 cells (AID 720679)
Method in brief: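 Intensity at 540nm excitation and 590nm emission is reported as Rose Bengal sodium-equivalent autofluorescence. Measurements followed overnight exposure (37C, 5% CO2) of HEK293 cells, 2,000 per well, to 23 nL compound.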

[10] = qHTS assay for small molecule agonists of the p53 signaling pathway (AID 651631; calls by dose curve; note: nearly all actives have a fitted effect of over 15% in size; note: potency is the fitted concentration of half-maximal effect)
Method in brief: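 Read-out is beta-lactamase FRET fluorescence measured 2 h after substrate addition at room temperature, in HCT-116 cells with a p53 response element-driven reporter exposed to compounds for 16 h at 37 °C.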

Measured: Potency

CC(C)(C)CC(C)(C)c1ccc(O)cc1
inactive: [1] | [6] | [7] | [8]
active: [2] 29.8 µM and 30.6 µM | [3] 61.1 µM | [4] 23.7 µM and 17.2 µM | [5] 3.35 µM and 1.72 µM

CCOC(=O)NC(O)C(Cl)(Cl)Cl (stereo not drawn)
not listed: [10]
inactive: all other assays above

NP(N)(=O)NC(=O)c1ccc(F)cc1
not listed: [5] | [8] | [10]
inactive: all other assays above

CCOP(=O)(O)C(N)=O
active: [5] 3.44 µM
not listed: [7] | [10]
inactive: all other assays above

CCc1ccccc1N
not listed: [5] | [10]
inactive: all other assays above

FC(Cl)(Cl)C(F)(Cl)Cl
not listed: [8] | [10]
inactive: all other assays above

CCOP(=S)(OCC)Oc1ccc(S(C)=O)cc1 (stereo not drawn)
not listed: [10]
inactive: all other assays above

Nc1cccc2ccccc12
not listed: [1] | [3] | [5]
inactive: all other assays above

C[C@H]1[C@@H]2Cc3ccc(O)cc3[C@@]1(C)CCN2C
not listed: [10]
inactive: all other assays above

C=CC(C)(CCC=C(C)C)OC(=O)c1ccccc1N (stereo not drawn)
inactive: [10] | [2] | [4] | [6] | [7] | [9]

CC[N+]1(CCOC(=O)C(O)(c2ccccc2)c2ccccc2)CCCCC1
not listed: [8] | [9] | [10]
inactive: all other assays above

CCOP(=O)(SC(C)CC)N1CCSC1=O (stereo not drawn)
not listed: [10]
inactive: all other assays above

O=[N+]([O-])/C=C/c1ccccc1
inactive: [6] | [9]
active: [10] 2.47 µM and 2.43 µM
62.1 µM (active) and inactive: [4]

O=C(N[C@H]1CN2CCC1CC2)c1ccc2c(c1)OCCO2
not listed: [7] | [8] | [10]
inactive: all other assays above

C=CCN1C[C@H](C)N([C@H](c2ccc(C(=O)N(CC)CC)cc2)c2cccc(OC)c2)C[C@H]1C
not listed: [10]
inactive: all other assays above

O=C(NC(=O)c1cc(F)c(F)cc1Cl)Nc1cc(F)ccc1N1CCC(C(=O)O)CC1
not listed: [5] | [10]
inactive: all other assays above

Clc1ccccc1
not listed: [10]
inactive: all other assays above

O=[N+]([O-])c1cc(Cl)c(Cl)cc1Cl
not listed: [5] | [10]
inactive: all other assays above

O=C(O)COc1cc(Cl)c(Cl)cc1Cl
not listed: [5] | [7] | [10]
inactive: all other assays above

COc1ccc(C(=O)c2c(C)n(CCN3CCOCC3)c3ccccc23)cc1
not listed: [5] | [9] | [10]
inactive: all other assays above

O=C(Cc1ccccc1)c1ccccc1
not listed: [5] | [10]
inactive: all other assays above

CC(C)c1ccc(NC(=O)N(C)C)cc1
not listed: [5] | [9] | [10]
inactive: all other assays above

CN(C1CCCCC1)C1CCCCC1
not listed: [8] | [10]
inactive: all other assays above

COCc1cnc(C2=NC(C)(C(C)C)C(=O)N2)c(C(=O)O)c1 (stereo not drawn)
inactive: [1] | [2] | [3] | [4] | [6]

CCCCCBr
not listed: [5] | [8] | [10]
inactive: all other assays above

c1ccc2sc(SNC3CCCCC3)nc2c1
active: [5] 67.8 µM and 54.5 µM
not listed: [8] | [10]
inactive: all other assays above

O=C1NC(=O)C(=O)C(=O)N1
not listed: [7] | [8] | [10]
inactive: all other assays above

CCC1(CCC(C)C)C(=O)NC(=O)NC1=O
not listed: [5] | [10]
inactive: all other assays above

CCC(C)(C)c1ccc(O)c(C(C)(C)CC)c1
active: [2] 21.4 µM and 27.3 µM | [3] 53.9 µM | [4] 6.04 µM | [5] 1.52 µM and 1.37 µM
inactive: [1] | [6] | [7] | [9]

CC(C)(C)c1ccc(CCOc2ncnc3ccccc23)cc1
not listed: [8] | [10]
inactive: all other assays above

[Cl-].[Cl-].[Hg+2]
active: [3] 5.31 µM and 30.5 µM and 61.1 µM
inactive: [6] | [7] | [8] | [9]
